Many of the other results were omitted from the sample, so hits are more common in it than they were.
LmPK inhibitor – blocks Leishmania mexicana pyruvate kinase activity | purified LmPK, Kinase-Glo ATP luminescence, 1 h | Q27686 | Potency, µM (doses to about 57.5 µM), for inactives: at the top dose activity change, negative = inhibition, actives largely listed as inhibitors | AID 1721 | 0.37% of 290,000 active; note: potency is the fitted concentration of half-maximal effect; % is set by controls: 0 for no effect and ±100 for the full control effect
Target sequence (Q27686 whole entry, looked up): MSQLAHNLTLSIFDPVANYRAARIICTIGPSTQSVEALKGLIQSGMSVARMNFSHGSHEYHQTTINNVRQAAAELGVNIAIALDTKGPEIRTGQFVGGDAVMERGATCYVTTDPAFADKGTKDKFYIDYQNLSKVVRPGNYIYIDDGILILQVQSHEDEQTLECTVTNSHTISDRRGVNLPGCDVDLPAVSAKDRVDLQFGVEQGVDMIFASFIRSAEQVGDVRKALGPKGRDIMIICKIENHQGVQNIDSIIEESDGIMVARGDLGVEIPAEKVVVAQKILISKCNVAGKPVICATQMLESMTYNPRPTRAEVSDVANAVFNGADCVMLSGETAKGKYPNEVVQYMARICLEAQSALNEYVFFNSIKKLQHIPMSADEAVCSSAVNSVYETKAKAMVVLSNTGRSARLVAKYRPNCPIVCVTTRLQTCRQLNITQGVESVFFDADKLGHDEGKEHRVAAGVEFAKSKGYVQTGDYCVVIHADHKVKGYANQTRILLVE
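Pyruvate kinase activity monitored as ATP production (luciferase luminescence). Conditions: 0.1 nM enzyme, 0.5 mM PEP, 0.1 mM ADP, 1 h, RT; normalized against uninhibited and no-enzyme wells.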
CHX counter – counter-screen for Shiga toxin inhibitors: cycloheximide protein synthesis inhibition; cell reporter, cycloheximide protein synthesis inhibition counterscreen; 12% of 300,000 active; max response, %; in the data active = max response mostly above about 13%, no sharp cut-off; inactive = mostly below about 14%; note: read at 38.3 µM for the half of the compounds with a filed dose; 0% is about no effect
Shiga toxin inh – inhibitors of Shiga toxin in Vero cells | Vero cells, Shiga toxin protein synthesis inhibition reporter | 9.2% of 290,000 active | AID 2315 | inhibition, % at 38.7 µM; in the data active = inhibition mostly above about 28%, no sharp cut-off; inactive = mostly below about 43%; note: 0% is about no effect
Tb PYK inh – blocks Trypanosoma brucei pyruvate kinase; AID 624173; TbPYK enzyme, Kinase-Glo Plus ATP luminescence, 45 min; Potency, µM (highest dose often 76.8 µM), for the others: at the top dose activity, negative = inhibition, actives largely listed as inhibitors; Q57TT1; 0.12% of 410,000 active; note: potency is the fitted concentration of half-maximal effect; % is set by controls: 0 for no effect and ±100 for the full control effect; nearly all actives have a fitted effect of over 50% in size
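Activity of T. brucei pyruvate kinase was followed by Kinase-Glo Plus luminescence after the enzyme reacted 45 min at room temperature with 130 uM ADP (final) and substrate. Test compounds were added before ADP at multiple concentrations.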
RE007 growth inh – less growth of the S. pombe RE007 Vpr strain; Potency, µM (series often up to 92.2 µM), for the others: at the top dose activity change, negative = less growth, usual class: inhibitors; S. pombe RE007 Vpr strain, BacTiter-Glo ATP luminescence, 24 h; 0.21% of 360,000 active; AID 651644; active = well fitted falling curve with a large enough effect; inconclusive = small, poorly fitted or top-dose-only effect; inactive = no such curve, though single readings can be large or run the other way; note: potency is the fitted concentration of half-maximal effect; % is set by controls: 0 for no effect and ±100 for the full control effect; nearly all actives have a fitted effect of over 50% in size
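Fission yeast strain RE007, carrying one chromosomally integrated HIV-1 vpr copy, was seeded at OD 0.01 in PMG+AL medium with 23 nL pinned compound. After 24 h at 30 °C and 99% humidity, viability was read by BacTiter-Glo luminescence.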
Giardia FBPA inh – Giardia lamblia aldolase inhibition. purified Giardia FBPA. AID 2451. 0.71% of 290,000 active. Potency, µM (top dose mostly 59.6 µM), inactives show at the top dose activity, negative = inhibition, hits mostly inhibitors. A8B2U2; note: potency is the fitted concentration of half-maximal effect; % is set by controls: 0 for no effect and ±100 for the full control effect; nearly all actives have a fitted effect of over 55% in size
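Giardia FBPA (40 nM reagent) was preincubated 10 min at RT with compound (up to 57.5 uM final), then substrate plus GAPDH/TPI/NAD/arsenate coupling system with diaphorase/resazurin was added; resorufin fluorescence (525/598 nm) was read after 20 min.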
* marks the source's active call; other numbers are inactive results; ? = inconclusive; · = no result given; + = active, no number; [ ] = remark or other dose. Unless noted, calls come from the whole dose curve; as a rule, active = well fitted curve in the direction sought with a large enough effect; inconclusive = small, poorly fitted or top-dose-only effect, or another doubt; inactive = no such curve, though single readings can be large; an effect the other way counts as inactive or inconclusive.

SMILES	LmPK inhibitor	CHX counter	Shiga toxin inh	Tb PYK inh	RE007 growth inh	Giardia FBPA inh
COC(=O)c1c(N)n(-c2cc(Cl)cc(Cl)c2)c2nc3ccccc3nc12	·	·	·	-3%	·	·
NC(=O)Cc1ccc(C(=O)c2ccc(Cl)cc2Cl)s1	1%	23*	48*	-8%	14%	-7%
Nc1ccc(C#Cc2ccccc2)cc1	5%	41*	64*	1%	-11%	9%
Oc1cc(-c2ccccc2)c2ccccc2c1	-1%	-5	-4	1%	?	5.6µM*
COc1ccc(/C=N/Nc2ncc(Br)cn2)c(OC)c1	-7%	46*	51*	3%	3%	0%
O=C(O)CCC(=O)Nc1cccc(-c2csc(-c3ccccc3)n2)c1	1%	3	-16	-5%	4%	20%
O=C1NC(=O)C(=Cc2ccc(-c3ccccc3[N+](=O)[O-])o2)C(=O)N1	-18%	0	4	16µM*	5%	-23%
CC1=NN(c2ccccc2)C(=O)/C1=C/C=C/c1ccc(N(C)C)cc1	14µM*	2	-5	?	-6%	-28%
O=c1cc(-c2ccccc2)[nH]n1-c1ccccc1	·	·	·	-3%	13%	·
COc1ccc([C@@H]2[C@@H]3C(=O)N(C(C)(C)C)C(=O)[C@@H]3[C@]3(CC(C)C)C(=O)N(c4cccc(Br)c4)C(=O)N23)cc1	-3%	-4	-10	1%	-6%	-9%
COC(=O)c1cc(C)nc(Sc2ccccc2N)n1	22%	18*	45*	8.9µM*	-13%	-9%
CCc1cccc(-n2nnc(S(=O)(=O)c3ccc(OC)cc3)c2C)c1	·	·	·	-9%	·	·
O=C(Cc1cccs1)Nc1nnc(SCc2cccc3ccccc23)s1	5%	-5	1	8%	-22%	11%
Cc1ccc(-n2ncc3c(NCCCn4ccnc4)ncnc32)cc1	·	·	·	0%	·	·
O=C(Cc1c[nH]c2ccccc12)NCc1ccc2c(c1)OCO2	4%	19*	16	2%	-3%	2%
Cc1ccc2cc3cc(C(=O)NCc4ccco4)oc3nc2c1	2%	23*	32*	2%	-11%	1%
O=C(NC1=NCCS1)c1sc2ccccc2c1Cl	-11%	47*	93*	-5%	?	-20%
COc1ccc(/C=C/C(=O)Nc2ccc(C)c(S(=O)(=O)N3CCOCC3)c2)cc1	·	·	·	8%	-14%	·
Cc1cc(C)nc(SCc2csc(-c3ccccc3)n2)n1	-5%	61*	85*	-7%	13%	-1%
O=[N+]([O-])c1ccc(N2CCN(S(=O)(=O)c3cnc[nH]3)CC2)cc1	6%	14	14	1%	15%	-3%
Cc1c(F)c(F)c(COC(=O)C2C(/C=C(\Cl)C(F)(F)F)C2(C)C)c(F)c1F (stereo unspecified)	·	10	-3	·	·	0%
O=C(NCCOc1cccc2cccnc12)c1cccs1	3%	22	46*	2%	-5%	-1%
CC(C)[C@H](N)C(=O)N[C@@H](CCC(N)=O)C(=O)NCC(=O)N[C@@H](CCC(=O)O)C(=O)N[C@@H](CCC(=O)O)C(=O)N[C@@H](CO)C(=O)N[C@@H](CC(N)=O)C(=O)N[C@@H](CC(=O)O)C(=O)N[C@@H](CCCCN)C(=O)O	·	0	-16	·	·	-2%
O=C(Nc1ccc(N2CCN(C(=O)c3ccco3)CC2)cc1)c1cccc(F)c1	1%	22*	16	0%	-1%	-13%
Cc1cc(=O)[nH]c(SCCc2ccccc2)n1	-2%	-4	-6	3%	-3%	-28%
SMILES	LmPK inhibitor	CHX counter	Shiga toxin inh	Tb PYK inh	RE007 growth inh	Giardia FBPA inh
COc1ccc(-n2c(=O)c(CCc3ccccc3)nc3cnc(N(C)C)nc32)cc1	·	·	·	-6%	·	1%
COc1ccc(CNc2ccccn2)c(O)c1	-2%	20*	48*	2%	-11%	3%
Cc1nc2ccc(NC(=O)c3nn(C(C)C)c(=O)c4ccccc34)cc2s1	4%	-6	-17	7%	5%	0%
CC(C)CNC(=S)NC(=O)c1ccc(F)cc1	-7%	62*	118*	-8%	-29%	2%
O=c1c2sc3ccccc3c2n(Cc2ccc(F)cc2)c(=O)n1Cc1ccccc1	·	·	·	6%	·	·
COc1ccc2[nH]c3c(=O)n4c(nc3c2c1)SCCC4	1%	25*	29	-5%	-6%	-3%
CC(=O)Oc1cc2c(c(C)c1OC(C)=O)CC=C1[C@]3(C)CC[C@]4(C)CC[C@@](C)(C(=O)O)CC4[C@]3(C)CC[C@]12C (stereo partly specified)	·	·	·	·	·	1%
O=C(NCC1CC1)Nc1ccc(Cl)cc1	-5%	32*	70*	5%	-9%	9%
Cc1ccc(/C=N/NC(=O)c2ccc(Cn3cc([N+](=O)[O-])cn3)o2)cc1	0%	15	21*	5%	7%	-1%
CC(/C=C/c1ccccc1)=N\NC(=O)c1ccc(Br)cc1	-11%	-4	16	-3%	1%	9%
O=C(COc1ccc2c(c1)CCC2)N1CCc2ccccc21	4%	43*	98*	?	-2%	-2%
O=C(Nc1ccccc1)c1ccc(OC(=O)c2cc3ccccc3o2)cc1	0%	-2	-2	0%	16%	8%
O=C(CNC(=O)c1ccccc1)OCc1cc(=O)n2nc(C3CC3)sc2n1	·	·	·	-2%	·	·
O=C(CSc1nnc(-c2cccs2)o1)c1cccs1	0%	93*	88*	0%	4%	1%
c1ccc2c3c([nH]c2c1)[C@@H]1[C@H]2CC[C@H]([C@H]4CCCN[C@H]42)N1CC3	·	·	·	·	·	-6%[21.7 µM]
Cc1cccc(NC(=O)Cn2c(=O)n(Cc3ccccc3)c(=O)c3oc4ccccc4c32)c1C	·	·	·	3%	·	·
Cc1cc(C(=O)COc2ccc([N+](=O)[O-])cc2)c(C)n1C1CC1	7%	16*	36*	-3%	?	2%
O=C(Nc1ccc2c(c1)CCC2)Nc1ccc(F)cc1F	-11%	67*	74*	-6%	3%	·
Cc1cc(C)nc(SCc2ccc(C(=O)N/N=C3\CC(C)CC(C)(C)C3)cc2)n1 (stereo unspecified)	3%	-1	-4	1%	3%	0%
CN1CCc2cc(O)c(O)cc2C1Cc1ccc(O)c(O)c1 (stereo unspecified)	·	-6	-17	·	·	-27%
N/C(=N\c1nc2ccccc2o1)NC(=O)c1ccccc1	6%	46*	49*	-1%	-7%	5%
Cc1ccc(CSCc2nc3ccccc3[nH]2)cc1	-5%	39*	66*	-7%	-8%	7%
Nc1nc2c(-c3ccc(Br)cc3)nnn2c2ccccc12	-5%	49*	96*	-4%	-3%	2%
Cc1noc(C)c1-c1cc(NCCN2CCOCC2)ncn1	·	·	·	·	·	1%
COc1ccc(-c2csc(C3=C(O)CN(C(C)C)C3=N)n2)cc1OC	-3%	15	39	-4%	8%	0%
COc1ccc(NC(=O)c2ccc(C)o2)c([N+](=O)[O-])c1	-14%	22*	39	-6%	8%	3%
Oc1ccc(F)cc1-c1cc(-c2ccc3c(c2)OCCO3)n[nH]1	0%	42*	90*	3%	3%	-4%
CCN(CCCNC(=O)CN1N=C(c2ccccc2)CCC1=O)c1ccccc1	·	·	·	-7%	·	·

Screening results (PubChem)
